In all, about 25,000 sequences were measured (“ln(normalized median fluorescence intensity)”: median about 9.3, highest 2% from about 10 on). The entries come from a sample that favours the highest values as a whole.
system: PF3D7_0420300 AP2 domain 1 (GST-tagged); test: gcPBM binding intensity (ln(normalized median fluorescence intensity)); higher = stronger DNA binding
Outline: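 Each value is the highest Masliner-normalised natural-log median intensity across replicate spots of either orientation of a probe. The probes were primer-extended double-stranded 36-bp intergenic genomic sequences on an Agilent 4 × 180k array, alongside negative controls, exposed for 1 h to GST-tagged P. falciparum DNA-binding domains expressed in E. coli. Bound protein was picked up with Alexa488 anti-GST antibody and scanned at 488 nm.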

Sequence	gcPBM binding intensity (ln)
AAAAAAATAAATAAGACACACACAAAAAAAAAAAAA [CACACA_site8404]	9.97
TATAAATATACACCCACACACATATATAAATAAATA [CACACA_site7717]	9.89
TAGACTCCCAGACACACACACACACCCATATAATAT [CACACA_site593]	10.2
AAAAAATATAAAAAAACACACAAAAAAAAAAAAAAA [CACACA_site1382]	9.4
AAAAAAAAAAAACACACACACACACCCACAAAATAT [CACACA_site1447]	10.2
ACCAAAAAAAAAAAAAAAAAAATATACATATATATA [GTGCAC_negctrl_site582]	9.05
AAAAACAACACAGATAAATTAACACACACACACATA [XGTACX_negctrl_site588]	10.2
TATTTTAATTATAAATTTAAAAAAAAAAAGAAAAAA [CACACA_negctrl_site1674]	9.01
ACAAAATATACAAAATGTACAAAATTTACAAAATAT [XGTACX_site6466]	9.43
TACCTATACAGACACACACACACACGCCCACAAAAA [CACACA_site6375]	10.3
CCTAAATTATATTATGCACACTTAAAAATATATTTA [CACACA_site5861]	9.14
CAAATACATAGACACACACACATATACATATTTATA [CACACA_site7610]	10
TAATATAACAAAAAAATAAAATAAAATAAAAAATAA [CACACA_negctrl_site109]	9.35
AATACATACGGACACACACACACATATATATATATA [CACACA_site5884]	10.2
TAAATAAATACATACACACACATACCTATATTTATA [CACACA_site7466]	9.93
TTAAACCGTGGGAGCACACACACACCCAGACACATA [CACACA_site4337]	9.86
TATTTTTTATGATTAACACACACACTAATAAAAAAA [CACACA_site9370]	9.77
AATGTACCCACACCCACACACAAACAAATATATATA [CACACA_site2751]	9.85
AAAATAAAATAAAACACAAAAAAATAAAACAAAATA [CACACA_negctrl_site16]	9.8
CACAAAAATAGACACACACACATATAAATAAATATA [CACACA_site6598]	10
AAAAAAAATTCGTGTGTGCGCATATATAATATATAA	9.6
TATAACATATGACACACACACATACATACACAAAAA [CACACA_site6935]	10.2

Sequence	gcPBM binding intensity (ln)
ATAAATATAGGACACACACACATATTATATATATAT [CACACA_site5658]	10.1
TATAAATAAAGCAGTACACACATTTATTTTAGATAC [CACACA_site7566]	9.61
TAAACAGACATATAAACACACATATAAACAGACATA [CACACA_site7214]	9.91
ATTTATATTTGTATTTGTACTTATATTTATATTTAT [XGTACX_site1540]	9.64
AAAAAAATAAAACACACACACAAAAAAATAAAAATA [CACACA_site465]	10.2
AACATTTTTAAATATATAAAAATATATATATATATA [XGTACX_negctrl_site551]	8.97
CAATTTATAAAGAAAACACACATATACCTATATACA [CACACA_site6710]	9.55
CTATACAATAAAAATTGTACATACATATATGTTATA [XGTACX_site5309]	9.17
CAGACGCACGTATTTGCACACATTGCCACGTAATTA [CACACA_site3349]	9.42
ACATCAAGCGGACACACACACACACCGACAGACACA [CACACA_site4361]	10.2
AATACAATTTATAACACACACACAAGAATACCTATA [CACACA_site6705]	10.3
TAGAAGCAGAAACACACACACATACATACACATACA [CACACA_site1467]	9.99
AATTAACAAAGACACACACACACACGCACAAAAAAA [CACACA_site6388]	10.2
TGAAAAAAGAAAAATACACACATATAATATAATATA [CACACA_site2255]	9.7
TACGTATGCCTGTGATGTACATATATATATACATAC [XGTACX_site4728]	9.36
CTTTTTTTTTTGTATTGTACTTTATTTTTACATCGT [XGTACX_site2918]	9.65
GATGTATTCATACATGCACACGTACATATTTAAATA [CACACA_site9299]	9.34
TAAAAATAGTATACAACACACGAGGGAAAATAAAGT [CACACA_site3837]	10.2
AATAAATATATATTCACACACAAACATATATATATA [CACACA_site4023]	9.71
AAAAAAAAAAAAAAAAAAAAACACCCAAAAAAATAT [XGTACX_negctrl_site210]	9.62
TGCACGCACAGACACACACACAACTAAAAAATAATG [CACACA_site7250]	9.72
AAATAAATAATATGTAAACACACAAAAAATAAAAAT [CACACA_site8307]	9.72
